About 83,000 compounds went through this panel and 20% of them were active in at least one assay; those are over-represented in the sample as a whole.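 How to read the values: 0–100, growth inhibition (40 = 60% inhibited); 0, no net growth; -100 to 0, cell death (-40 = 40% of starting cells died; -100 = all dead).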 A number with no mark means an inactive call. Calls of active or inactive are those of the source. The calls were made as follows: active = growth percent below 10; inactive = the rest.
The compounds below were run on HL-60(TB) leukemia (assay: NCI-60 one-dose screen, 48 h (100 = growth as untreated, 0 = no growth, -100 = all killed)). Settings: 10 µM unless noted.

Compound	growth
COc1ccc(/C=C/c2c(C(=O)/C=C/c3ccc(Cl)cc3)c(C)nc3ccccc23)cc1	10%
C=C1C(=O)O[C@H]2[C@H]1CC/C(CNC(=O)/C1=C/CC[C@@]3(C)O[C@H]3[C@H]3OC(=O)C(=C)[C@@H]3CC1)=C\CC[C@@]1(C)O[C@@H]21	57.4%
CC1(C)N=C(N)N=C(N)N1c1cccc(CCCCc2ccccc2)c1	-76% (active)
Oc1ccc(-c2nn(-c3ccccc3)cc2-c2nc3ccccc3s2)cc1	104%
COc1ccc(-c2nn(-c3cccc(Cl)c3)cc2-c2cc(-c3ccc(Br)cc3)nc(N)n2)cc1	88.4%
COC(=O)c1ccc(NC(N)=NCCC(C)(C)c2ccc(C(F)(F)F)cc2)nc1	-41.4% (active)
COC(=O)[C@]1(C)CC[C@]2(C)CC[C@]3(C)C(=CC(=O)[C@@H]4[C@@]5(C)CCC(=O)NC(C)(C)[C@@H]5CC[C@]43C)[C@@H]2C1	1.31% [100 µM] (active)
O=c1cc(-c2ccccc2)[nH]c(=S)[nH]1	104%
COc1ccc(/C=C/C(=O)c2ccc(Nc3nc(NCCO)nc(Nc4ccc(Cl)cc4)n3)cc2)cc1	94%
CCc1ccc(-c2cn3ccnc3c(-c3ccc4ncn(Cc5ccccc5)c4c3)n2)cc1	60.4%
O=C(C[n+]1ccn(CC(OCc2ccc(Cl)cc2Cl)c2ccc(Cl)cc2Cl)c1)c1ccc(F)cc1 (stereo not drawn)	-51.8% (active)
Cc1sc2nc(NCc3ccccc3)[nH]c(=O)c2c1C	22.4%
COc1ccc(C2CC(=O)c3c(O)c(OC)c(OC)c(OC)c3O2)cc1O (stereo not drawn)	-4.32% (active)
